Measurements from PubChem BioAssay AID2058 (Sanford-Burnham Center for Chemical Genomics, 2009).
About 150 (0.052%) of roughly 290,000 compounds were called active.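 How the source made its calls: active means inhibition of at least 50% with at least 30 cells and total cytoplasm GFP at most 10,000,000; inconclusive means under 30 cells or total GFP of 10,000,000 plus; inactive means the rest.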 The list comes from a sample in which actives are over-represented; it also holds similar structures and randomly drawn compounds. Results with a measured potency or affinity are listed apart.

target: G-protein coupled receptor 35 (Homo sapiens) (UniProt Q9HC97); assay: inhibition of zaprinast-stimulated GPR35 beta-arrestin translocation – imaging, U2OS, beta-arrestin-GFP, zaprinast agonist, primary screen (AID 2058); conditions: zaprinast antagonism, at 10 µM, stronger effect = higher value
Sequence (Q9HC97 whole entry, looked up): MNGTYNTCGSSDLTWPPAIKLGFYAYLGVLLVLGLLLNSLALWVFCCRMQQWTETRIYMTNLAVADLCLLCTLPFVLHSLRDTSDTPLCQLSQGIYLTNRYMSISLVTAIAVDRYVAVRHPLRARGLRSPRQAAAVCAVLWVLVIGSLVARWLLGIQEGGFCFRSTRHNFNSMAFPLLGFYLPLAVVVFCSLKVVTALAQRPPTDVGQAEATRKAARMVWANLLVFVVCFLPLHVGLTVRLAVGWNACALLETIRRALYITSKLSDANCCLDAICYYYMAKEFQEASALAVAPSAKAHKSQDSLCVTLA

inhibition, active:
CN1CC=C2C(C#N)=C(N)C(C#N)(C#N)C(Cc3ccccc3)C2C1 (stereo not drawn) 53.4%
CSc1nc(Cl)c(C#N)c(-c2ccc(C)cc2)n1 61.8%
COC(=O)c1sc(N2C(=O)C(O)=C(C(=O)c3ccc(C)o3)C2c2ccc(F)cc2)nc1C (stereo not drawn) 100%
COc1ccc2c(c1)NC(c1ccc(N(C)C)cc1)c1cccn1-2 (stereo not drawn) 83.6%
CCCN1CC=C2C(C#N)=C(N)C(C#N)(C#N)C(c3cccc(OC)c3OC)C2C1 (stereo not drawn) 101%
O=C(CCCN1C(=O)/C(=C/c2cccs2)SC1=S)Nc1ccc(O)c(C(=O)O)c1 99.6%
CCN(CC)c1ccc(/C=C2\SC(=O)N(C(C)C)C2=O)o1 102%

inhibition, inactive:
O=C(O)COc1ccc(/C=C/C(=O)c2ccc3ccccc3c2)cc1 12.2%
N#CC(C#N)=C1C=C2C=C(N3CCCCC3)CCC2CC1 (stereo not drawn) 11.2%
CCSC1=NSC2=NC(=O)/C(=C\c3coc4ccccc4c3=O)C(=N)N12 36.4%
CCC(C)[C@H](NC(=O)N1CCn2c1nc1ccccc12)C(=O)NCC1CCCO1 (stereo partly drawn) -10.9%
CSc1ccc(-c2sc(Nc3ccccc3)n[n+]2-c2ccc(F)cc2)cc1 -7.7%
CC(C)c1ccc(/C=C2\NC(=S)N(Cc3cccnc3)C2=O)cc1 -2.8%
COc1cc(/C=C(\C#N)c2nc3ccc(C)cc3[nH]2)c([N+](=O)[O-])cc1OC 2.2%
CSc1nc2ccccc2cc1/C=C(\C#N)c1cccc(Cl)c1 3.7%
Cc1cc(C)cc(N=Cc2[nH]c3ccc(Br)c(Cl)c3c2O)c1 41%
CCC1(C)Cc2ccccc2-c2[nH][nH]c(=O)c21 (stereo not drawn) -5.1%
CCOc1cc(/C=C(\C#N)c2nc3ccccc3[nH]2)ccc1OC(C)C(=O)O (stereo not drawn) 9.3%
O=C(NCc1ccc2c(c1)OCO2)C1CC(=O)N(CCc2ccc(Cl)cc2)C1 (stereo not drawn) -11.7%
Cn1cc(/C=C/c2cc[n+](C)cc2)c2cc(F)ccc21 29.2%
CN1CC=C2C(C#N)=C(N)C(C#N)(C#N)[C@H](c3cccs3)[C@H]2C1 39.8%
CCOC(=O)CC1C(=O)NCCN1c1nc2ccc(C)cn2c(=O)c1/C=C1\SC(=S)N(CC(C)C)C1=O (stereo not drawn) 21.7%
NC1=NC(=O)C2(COC(c3cccnc3)OC2)S1 (stereo not drawn) -12.6%
CCC1CCCCN1S(=O)(=O)c1ccc(NC(=O)c2ccncc2)cc1 (stereo not drawn) -21.5%
Oc1ccc(Nc2nc(-c3ccccc3F)nc3ccccc23)cc1 -5.3%
N#C/C(=C\c1ccccc1OCC(=O)O)c1nc2ccccc2[nH]1 -0.8%
O=C(COC(=O)Cc1ccsc1)Nc1ccc(Cl)c(S(=O)(=O)N2CCOCC2)c1 23.9%
O=C(NCC1CC1)Nc1ccccc1 -5%
N#CC(C#N)=C1C=C2C=C(N3CCOCC3)CCC2CC1 (stereo not drawn) 1.7%
N#C/C(=C\c1ccc(N2CCOCC2)o1)C(=O)NC1CCCCC1 8.1%
O=C(NCCN1CCOCC1)c1c[nH]c2ccc(S(=O)(=O)N3CCOCC3)cc2c1=O 3%
Cn1c(=O)[nH]c(=O)c2c1nc(Sc1nc3ccccc3s1)n2Cc1ccccc1 13.4%
C=CCn1cc(/C=C/c2cc[n+](C)cc2)c2ccccc21 17.1%
N/C(=N\OC(=O)COc1ccccc1)c1ccncc1 -1.4%
O=C(O)c1ccc(-c2sc(Nc3ccccc3)n[n+]2-c2ccc(F)cc2)cc1 0.5%
Cc1ccc(C)c2c1[nH]c1ccccc12 15.5%
Cc1cc(-c2nn(-c3ccccc3F)cc2CN2CCCC(CO)C2)c(C)s1 (stereo not drawn) 19.6%
CC(=O)c1sc2nc(-c3cccs3)cc(C(F)(F)F)c2c1N 19.7%
N#C/C(=C/c1ccc(N2CCOCC2)o1)c1ccc(Cl)cc1 -12.2%
CC(C)S(=O)(=O)C1=NSC2=NC(=O)/C(=C\c3ccc(-c4cccc(C(=O)O)c4)o3)C(=N)N21 -1.8%
O=C(CCN1C(=O)/C(=C/c2cccs2)SC1=S)Nc1ccc(C(=O)O)c(O)c1 -2.6%
COc1cc(C(=O)Nc2ccc(C(N)=O)cc2)c([N+](=O)[O-])cc1OC 3%
O=C(/C=C/c1ccc2ccccc2n1)c1cc(Cl)ccc1O 7.6%
NNC(=O)c1oc2nc(-c3cccs3)cc(-c3ccco3)c2c1N -11.1%
Cc1ccc(-c2nc3ncccc3n2O)cc1 2.4%
CCOc1ccccc1/C=N/NC(=O)Cc1csc(Nc2cccc(C(F)(F)F)c2)n1 20%
Cc1cccc(/C=C2/S/C(=N/N=C3\CC4CCC3(C)C4(C)C)NC2=O)c1 (stereo not drawn) 1.3%
CCC(C(=O)O)n1nc(-c2ccccc2)c2cc(Cl)ccc21 (stereo not drawn) -3.2%
CCc1c(C)sc(NC(=O)c2ccco2)c1C(=O)N1CCOCC1 -15.5%
CC(C)(C)C(=O)C[n+]1ccccc1 -9.2%
O=C(CCCN1C(=O)/C(=C\c2ccccc2)SC1=S)Nc1ccc(O)cc1 23.5%
COc1ccc(/C=N/n2cnc3c([nH]c4ccc(C)cc43)c2=O)cc1CN1CCCC1 1.2%
COC(=O)c1sc(S(=O)(=O)N2CCC(C)CC2)c(C(=O)OC)c1C 10.9%
Cc1ccc(CNC(=S)NC2CCCCC2)cc1 -8.5%
O=C(CN1C(=O)S/C(=C\C=C\c2ccccc2)C1=O)Nc1ccc(C(=O)O)cc1 -0.2%
Cc1ccc(CCNC(=O)CCS(=O)(=O)c2ccc(Br)cc2)cc1 3.1%
O=C(CCCN1C(=O)/C(=C\c2ccccc2)SC1=S)Nc1ccc(O)cc1C(=O)O -10%
C/C=C(\C)C(=O)NCCN1C2=NC[C@@H](Cc3ccccc3)N2C[C@H]1Cc1ccc(O)cc1 1%
O=C(CCN1C(=O)/C(=C/c2ccc(Cl)cc2)SC1=S)Nc1ccc(C(=O)O)cc1 6.4%
CN(C)/C=C1\SC(=S)N(c2ccc(F)cc2)C1=O 9.5%
Cc1ccc(-c2cc(-c3ccco3)c3c(N)c(C(=O)NN)oc3n2)cc1 -7.6%
N#Cc1c(C(F)(F)F)cc(-c2cccs2)nc1SCc1cccnc1 -12.1%
N#C/C(=C/c1ccc(N2CCOCC2)o1)c1ccc(Br)cc1 37.8%
